T1: RBFOX1 RRM RbFoxmut (Fox-RRM*) (Homo sapiens, UniProt Q9NWB1 109-208, R118D;E147R;N151S;E152T)
T1 sequence: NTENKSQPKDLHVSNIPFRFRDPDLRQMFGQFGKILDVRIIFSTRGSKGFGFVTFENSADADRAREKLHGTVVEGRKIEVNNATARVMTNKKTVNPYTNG

B1: UCCAUGA (DNA:RNA)
RNA: GGGAGACCGGAAUUCAGAUUGUCCUCCAUGAUUAAAUCCCGUCGUAGCCACCA
DNA 1: CAATCTGAATTCCGGTCTCCC
DNA 2: TGGTGGCTACGACGGGATT
B2: GGAGUCA (DNA:RNA)
RNA: B1 RNA with U25G, C26G, C27A, A28G, G30C
DNA 1: CAATCTGAATTCCGGTCTCCC
DNA 2: TGGTGGCTACGACGGGATT
B3: CCAACAG (DNA:RNA)
RNA: B1 RNA with U25C, C27A, U29C, G30A, A31G
DNA 1: CAATCTGAATTCCGGTCTCCC
DNA 2: TGGTGGCTACGACGGGATT
B4: ACGGAGA (DNA:RNA)
RNA: B1 RNA with U25A, C27G, A28G, U29A
DNA 1: CAATCTGAATTCCGGTCTCCC
DNA 2: TGGTGGCTACGACGGGATT
B5: GAUCACA (DNA:RNA)
RNA: B1 RNA with U25G, C26A, C27U, A28C, U29A, G30C
DNA 1: CAATCTGAATTCCGGTCTCCC
DNA 2: TGGTGGCTACGACGGGATT
B6: GAUCCGG (DNA:RNA)
RNA: B1 RNA with U25G, C26A, C27U, A28C, U29C, A31G
DNA 1: CAATCTGAATTCCGGTCTCCC
DNA 2: TGGTGGCTACGACGGGATT
B7: CUUCGGA (DNA:RNA)
RNA: B1 RNA with U25C, C26U, C27U, A28C, U29G
DNA 1: CAATCTGAATTCCGGTCTCCC
DNA 2: TGGTGGCTACGACGGGATT
B8: AUGUGCC (DNA:RNA)
RNA: GGGAGACCGGAAUUCAGAUUGUCCAUGUGCCUUAAAUCCCGUCGUAGCCACCA
DNA 1: CAATCTGAATTCCGGTCTCCC
DNA 2: TGGTGGCTACGACGGGATT
B9: AUGUCCC (DNA:RNA)
RNA: B8 RNA with G29C
DNA 1: CAATCTGAATTCCGGTCTCCC
DNA 2: TGGTGGCTACGACGGGATT
B10: AUGUGUG (DNA:RNA)
RNA: B8 RNA with C30U, C31G
DNA 1: CAATCTGAATTCCGGTCTCCC
DNA 2: TGGTGGCTACGACGGGATT
B11: AUGUGUU (DNA:RNA)
RNA: B8 RNA with C30U, C31U
DNA 1: CAATCTGAATTCCGGTCTCCC
DNA 2: TGGTGGCTACGACGGGATT
B12: AUGUGUC (DNA:RNA)
RNA: B8 RNA with C30U
DNA 1: CAATCTGAATTCCGGTCTCCC
DNA 2: TGGTGGCTACGACGGGATT
B13: AUGUGCG (DNA:RNA)
RNA: B8 RNA with C31G
DNA 1: CAATCTGAATTCCGGTCTCCC
DNA 2: TGGTGGCTACGACGGGATT
B14: CAUACAC (DNA:RNA)
RNA: B8 RNA with A25C, U26A, G27U, U28A, G29C, C30A
DNA 1: CAATCTGAATTCCGGTCTCCC
DNA 2: TGGTGGCTACGACGGGATT
B15: GUCUAGC (DNA:RNA)
RNA: B8 RNA with A25G, G27C, G29A, C30G
DNA 1: CAATCTGAATTCCGGTCTCCC
DNA 2: TGGTGGCTACGACGGGATT
B16: UUCCCGC (DNA:RNA)
RNA: B1 RNA with C26U, A28C, U29C, A31C
DNA 1: CAATCTGAATTCCGGTCTCCC
DNA 2: TGGTGGCTACGACGGGATT
B17: CCCGCGA (DNA:RNA)
RNA: B1 RNA with U25C, A28G, U29C
DNA 1: CAATCTGAATTCCGGTCTCCC
DNA 2: TGGTGGCTACGACGGGATT
B18: CAUUCUU (DNA:RNA)
RNA: B8 RNA with A25C, U26A, G27U, G29C, C30U, C31U
DNA 1: CAATCTGAATTCCGGTCTCCC
DNA 2: TGGTGGCTACGACGGGATT
B19: AAAGCCC (DNA:RNA)
RNA: B8 RNA with U26A, G27A, U28G, G29C
DNA 1: CAATCTGAATTCCGGTCTCCC
DNA 2: TGGTGGCTACGACGGGATT
B20: ACGCGUC (DNA:RNA)
RNA: B8 RNA with U26C, U28C, C30U
DNA 1: CAATCTGAATTCCGGTCTCCC
DNA 2: TGGTGGCTACGACGGGATT
B21: ACGCAUG (DNA:RNA)
RNA: B8 RNA with U26C, U28C, G29A, C30U, C31G
DNA 1: CAATCTGAATTCCGGTCTCCC
DNA 2: TGGTGGCTACGACGGGATT
B22: ACGCAGA (DNA:RNA)
RNA: B1 RNA with U25A, C27G, A28C, U29A
DNA 1: CAATCTGAATTCCGGTCTCCC
DNA 2: TGGTGGCTACGACGGGATT
B23: ACGCAUA (DNA:RNA)
RNA: B8 RNA with U26C, U28C, G29A, C30U, C31A
DNA 1: CAATCTGAATTCCGGTCTCCC
DNA 2: TGGTGGCTACGACGGGATT
B24: ACGCAUC (DNA:RNA)
RNA: B8 RNA with U26C, U28C, G29A, C30U
DNA 1: CAATCTGAATTCCGGTCTCCC
DNA 2: TGGTGGCTACGACGGGATT
B25: ACGCGCA (DNA:RNA)
RNA: B8 RNA with U26C, U28C, C31A
DNA 1: CAATCTGAATTCCGGTCTCCC
DNA 2: TGGTGGCTACGACGGGATT
B26: UCAUUGC (DNA:RNA)
RNA: B1 RNA with C27A, A28U, A31C
DNA 1: CAATCTGAATTCCGGTCTCCC
DNA 2: TGGTGGCTACGACGGGATT
B27: GAUAGUG (DNA:RNA)
RNA: B8 RNA with A25G, U26A, G27U, U28A, C30U, C31G
DNA 1: CAATCTGAATTCCGGTCTCCC
DNA 2: TGGTGGCTACGACGGGATT
B28: CGAUAGA (DNA:RNA)
RNA: B1 RNA with U25C, C26G, C27A, A28U, U29A
DNA 1: CAATCTGAATTCCGGTCTCCC
DNA 2: TGGTGGCTACGACGGGATT
B29: UGGUAUG (DNA:RNA)
RNA: B8 RNA with A25U, U26G, G29A, C30U, C31G
DNA 1: CAATCTGAATTCCGGTCTCCC
DNA 2: TGGTGGCTACGACGGGATT
B30: UGGUAGC (DNA:RNA)
RNA: B8 RNA with A25U, U26G, G29A, C30G
DNA 1: CAATCTGAATTCCGGTCTCCC
DNA 2: TGGTGGCTACGACGGGATT
B31: UGGUAUC (DNA:RNA)
RNA: B8 RNA with A25U, U26G, G29A, C30U
DNA 1: CAATCTGAATTCCGGTCTCCC
DNA 2: TGGTGGCTACGACGGGATT
B32: UGGUAGA (DNA:RNA)
RNA: B1 RNA with C26G, C27G, A28U, U29A
DNA 1: CAATCTGAATTCCGGTCTCCC
DNA 2: TGGTGGCTACGACGGGATT
B33: UGGUAUA (DNA:RNA)
RNA: B8 RNA with A25U, U26G, G29A, C30U, C31A
DNA 1: CAATCTGAATTCCGGTCTCCC
DNA 2: TGGTGGCTACGACGGGATT
B34: UGGUAAA (DNA:RNA)
RNA: B8 RNA with A25U, U26G, G29A, C30A, C31A
DNA 1: CAATCTGAATTCCGGTCTCCC
DNA 2: TGGTGGCTACGACGGGATT

Numbering of substitutions follows the chain as printed; changes in the protein carry UniProt numbers. The full ranking holds about 16,000 sequences; the median of “ka relative to ugcaugu” is about 0.096, and the highest 2% start at about 0.35. The sample holds the highest values, similar sequences and a random draw of the others, so the mix is not that of the screen.

For the experiment, the target named is T1, RBFOX1 RRM RbFoxmut (Fox-RRM*). Kind of experiment: EMSA; HiTS-Eq, 1 nM pool, 10 min; buffer printed only for the single-RNA assays: 10 mM Tris pH 7.5, 150 mM NaCl, 3.4 mM EDTA, 0.001% NP-40, 30 C. To be noted: tags: His6 N-terminal (pET28a); label: 5' 32P. The procedure, abridged: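 Relative association constants, normalised to the cognate motif, were derived by comparing read counts of each RNA species with those of the control reaction. The RNA sequenced was the free fraction, separated by 8% native PAGE after a 10 min equilibration in 50 µL of 1 nM 5′-radiolabelled RNA (7 randomized nucleotides) with increasing concentrations of purified wild-type or mutant RbFox RRM.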
(A gel shift assay detects complexes by their altered migration in electrophoresis.)
For B1, the binding signal was 0.11 KA relative to UGCAUGU.

As to B2, the binding signal was 0.0995 KA relative to UGCAUGU.

B3: the binding signal was 0.108 KA relative to UGCAUGU.

Consider B4, for which the binding signal is 0.0992 KA relative to UGCAUGU.

In the case of B5, the binding signal was 0.0738 KA relative to UGCAUGU.

For the molecule B6, the binding signal was 0.06 KA relative to UGCAUGU.

With B7, the binding signal was 0.0749 KA relative to UGCAUGU.

Regarding B8, the binding signal is 0.372 KA relative to UGCAUGU.

For B9, the binding signal was 0.0715 KA relative to UGCAUGU.

On to B10, for which the binding signal was 0.443 KA relative to UGCAUGU.

As for B11, the binding signal is 0.174 KA relative to UGCAUGU.

For B12, the binding signal is 0.289 KA relative to UGCAUGU.

B13: the binding signal is 0.231 KA relative to UGCAUGU.

In the case of B14, the binding signal was 0.0927 KA relative to UGCAUGU.

As to B15, the binding signal was 0.0934 KA relative to UGCAUGU.

As to B16, the binding signal is 0.0732 KA relative to UGCAUGU.

Consider B17, for which the binding signal was 0.0823 KA relative to UGCAUGU.

With B18, the binding signal was 0.101 KA relative to UGCAUGU.

For B19, the binding signal was 0.066 KA relative to UGCAUGU.

On to B20, for which the binding signal was 0.0969 KA relative to UGCAUGU.

Turning to B21, the binding signal is 0.844 KA relative to UGCAUGU.

Regarding B22, the binding signal was 0.106 KA relative to UGCAUGU.

Take B23: the binding signal was 0.152 KA relative to UGCAUGU.

As to B24, the binding signal was 0.355 KA relative to UGCAUGU.

For the molecule B25, the binding signal was 0.15 KA relative to UGCAUGU.

For B26, the binding signal is 0.12 KA relative to UGCAUGU.

On to B27, for which the binding signal was 0.126 KA relative to UGCAUGU.

With B28, the binding signal was 0.101 KA relative to UGCAUGU.

With B29, the binding signal was 1.27 KA relative to UGCAUGU.

Consider B30, for which the binding signal was 0.102 KA relative to UGCAUGU.

In the case of B31, the binding signal was 0.356 KA relative to UGCAUGU.

Regarding B32, the binding signal was 0.128 KA relative to UGCAUGU.

Take B33: the binding signal is 0.157 KA relative to UGCAUGU.

Turning to B34, the binding signal is 0.0843 KA relative to UGCAUGU.
